The record followed here is PubChem BioAssay (Tox21).

Results filed as inconclusive are left out. Activity calls are given as the source filed them. Unless noted, the call rests on the fitted dose curve; in most records, active means well fitted curve in the direction sought with a large enough effect in the repeat runs; inconclusive means weak or mixed curves; inactive means no such curve, though single readings can be large; an effect the other way counts as inactive or inconclusive.

Test [1] can be described thus: qHTS assay for small molecules that induce genotoxicity in human embryonic kidney cells expressing luciferase-tagged ATAD5 (AID 651632). Further: nearly all actives have a fitted effect of over 15% in size. Further: potency means the concentration at half of the fitted maximal effect. Particulars: HEK293T ATAD5-luciferase induction, 16 h; series mostly up to 83.3 µM. In a few lines: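 Concentration-response screen for ATAD5 upregulation in HEK293T luciferase reporter cells; 16 hr treatment at 37C, then luminescence after 30 min with Amplite at room temperature.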

A short description of test [2]: qHTS assay for small molecule agonists of the p53 signaling pathway - cell viability (AID 651633; calls by dose curve;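 further: p53RE-bla HCT reporter cells with a stable beta-lactamase p53 reporter; nearly all actives have a fitted effect of over 30% in size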). Particulars: p53RE-bla HCT-116 viability, ATP luminescence, 16 h; series mostly up to 83.3 µM. Summed up: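 p53RE-bla cells were treated with compound for 16 hours at 37 C. Cytotoxicity was then measured as CellTiter-Glo luminescence after 30 min at room temperature.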

Test [3] in a line: qHTS assay for small molecules that induce genotoxicity in human embryonic kidney cells expressing luciferase-tagged ATAD5 - cell viability (AID 651634; calls by dose curve; further: nearly all actives have a fitted effect of over 25% in size). The following applies: HEK293T ATAD5-luc cells viability, CellTiter-Fluor, 15.5 h; series mostly up to 83.3 µM. Summed up: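 15.5 hr compound or vehicle exposure of HEK293T cells expressing luciferase-tagged ATAD5 at 37C; live-cell protease activity is read by fluorescence after 30 min of CellTiter-Fluor.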

Test [4] can be described thus: qHTS assay to test for compound auto fluorescence at 590 nm (red) in HepG2 cells (AID 720674). Particulars: HepG2 autofluorescence, red 540/590 nm, 1 h; series mostly up to 91.3 µM. Summed up: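 HepG2 cells, 2,000 per well in MEM with 10% FBS, attached overnight at 37 C, then got 23 nL compound or DMSO. After 1 hr at 37 C, 5% CO2, red fluorescence was read at 540/590 nm against Rose Bengal sodium as reference.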

The nature of test [5]: qHTS assay to test for compound auto fluorescence at 535 nm (green) in HepG2 cells (AID 720675). The following applies: green autofluorescence 485/535 nm, 1 h; series mostly up to 91.3 µM.
A short description of test [6]: qHTS assay to test for compound auto fluorescence at 460 nm (blue) in HEK293 cells (AID 720678). The following applies: blue autofluorescence 405/460 nm; series mostly up to 91.3 µM. In a few lines: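 Blue-channel (Ex/Em 405/460 nm) intensity measured in HEK293 cultures after overnight compound exposure at 37C; signal expressed relative to triamterene. Cells plated 2,000 per well in 10% dialyzed FBS medium and allowed 4-5 hr to attach.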

Test [7] is described as follows: qHTS assay to test for compound auto fluorescence at 590 nm (red) in HEK293 cells (AID 720679). Particulars: red autofluorescence 540/590 nm; series mostly up to 91.3 µM. Summed up:
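Red-channel autofluorescence (Ex/Em 540/590 nm; Rose Bengal sodium reference) was measured after overnight 37C, 5% CO2 exposure of attached HEK293 cells, 2,000 per well in medium with 10% dialyzed FBS.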

Test [8] is described as follows: qHTS assay to test for compound auto fluorescence at 535 nm (green) in HEK293 cells (AID 720680). The following applies: green autofluorescence 485/535 nm; series mostly up to 91.3 µM.
Test [9] can be described thus: qHTS assay to test for compound auto fluorescence at 460 nm (blue) in HEK293 cell free culture (AID 720681). The following applies: cell-free medium, autofluorescence 405/460 nm (blue); series mostly up to 91.3 µM. Summed up:
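Compounds were added to cell-free DMEM with 10% FBS and fluorescence read directly. The blue channel used 405 nm excitation and 460 nm emission, with triamterene as the reference fluorophore.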

Test [10] is described as follows: qHTS assay to test for compound auto fluorescence at 535 nm (green) in HEK293 cell free culture (AID 720682). The following applies: cell-free medium, green autofluorescence 485/535 nm, stronger effect = higher value; series mostly up to 91.3 µM. Summed up: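 No cells present: wells hold DMEM supplemented with 10% FBS, into which compound or vehicle is pinned. Green emission is then recorded (485 nm excitation, 535 nm emission) and scaled to fluorescein.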

Test [11] in a line: qHTS assay to test for compound auto fluorescence at 590 nm (red) in HEK293 cell free culture (AID 720683). The following applies: cell-free medium autofluorescence, Ex540/Em590 red; series mostly up to 91.3 µM. In a few lines:
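Cell-free wells of DMEM with 10% FBS received compound, and intrinsic fluorescence was read at excitation/emission 540/590 nm. Values expressed as equivalence to Rose Bengal sodium.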

Test [12] can be described thus: qHTS assay to test for compound auto fluorescence at 590 nm (red) in HepG2 cell free culture (AID 720684). Particulars: cell-free medium autofluorescence, red 540/590 nm; series mostly up to 91.3 µM. In a few lines:
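Auto fluorescence equivalency versus Rose Bengal sodium, red channel Ex/Em 540/590 nm; compounds in cell-free MEM/10% FBS; DMSO vehicle control.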

Test [13] in a line: qHTS assay to test for compound auto fluorescence at 460 nm (blue) in HepG2 cell free culture (AID 720685). Particulars: Cell-free culture medium, blue autofluorescence 405/460 nm; series mostly up to 91.3 µM. Summed up:
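Cell-free plates of MEM plus 10% FBS received 23 nL compound or DMSO vehicle; blue-channel (405/460 nm) intensity scored against triamterene as reference fluorophore.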

Test [14] is described as follows: qHTS assay to test for compound auto fluorescence at 535 nm (green) in HepG2 cell free culture (AID 720686). The following applies: Cell-free medium, green autofluorescence 485/535 nm; series mostly up to 91.3 µM.
Test [15] is described as follows: qHTS assay to test for compound auto fluorescence at 460 nm (blue) in HepG2 cells (AID 720687). Particulars: autofluorescence 405/460 nm, 1 h; series mostly up to 91.3 µM. Summed up: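 HepG2 cells in MEM with 10% FBS, attached overnight at 37 C, were exposed to compound or DMSO for 1 hr at 37 C, 5% CO2. Blue fluorescence was read at 405/460 nm, with triamterene as reference fluorophore.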

Test [16] concerns the target Glucocorticoid receptor (Homo sapiens) (UniProt P04150). As to the kind of experiment: qHTS assay to identify small molecule agonists of the glucocorticoid receptor (GR) signaling pathway (AID 720691; active means well fitted activation curve with a large enough effect in the signal ratio in the repeat runs, not every such curve was filed as active; the % refers to the signal ratio). Particulars: GR-bla HeLa, beta-lactamase reporter ratio, 18 h; series mostly up to 62.4 µM. In a few lines: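 Measures GR pathway activation through a GRE-beta-lactamase reporter stably integrated in HeLa cells, with 18 h compound treatment at 37 C and fluorescence detection using a FRET substrate.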

Test [17] can be described thus: qHTS assay for small molecule disruptors of the mitochondrial membrane potential - cell viability (AID 720634; calls by dose curve;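 further: human HepG2 liver cancer cells; nearly all actives have a fitted effect of over 20% in size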). Particulars: HepG2 viability, ATP luminescence (CellTiter-Glo), 1 h; series mostly up to 83.2 µM. In a few lines:
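In this qHTS format, HepG2 cells plated overnight were pinned with compound, incubated 1 hr, and assayed for ATP luminescence with CellTiter-Glo after m-MPI dye addition.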

Test [18] addresses Glucocorticoid receptor (Homo sapiens) (UniProt P04150). Kind of test: qHTS assay to identify small molecule antagonists of the glucocorticoid receptor (GR) signaling pathway (AID 720692; active means well fitted inhibition curve with a large enough effect in the signal ratio in the repeat runs, not every such curve was filed as active; the % refers to the signal ratio; further: potency means the concentration at half of the fitted maximal effect). The following applies: GR-bla HeLa, beta-lactamase FRET ratio, dexamethasone-stimulated, 18 h; series mostly up to 58.5 µM. Summed up: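 Tox21 10K library screened in concentration-response for blockade of dexamethasone (5 nM final)-induced GRE-bla reporter activity in HeLa cells; 18 h treatment, fluorescence read.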

A short description of test [19]: qHTS assay for small molecule disruptors of the mitochondrial membrane potential (AID 720635). Particulars: HepG2 mitochondrial membrane potential, Mito-MPS dye ratio; series mostly up to 83.2 µM. Summed up:
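HepG2 cells exposed to compound 1 hr at 37C, then Mito-MPS dye 30 min. Ratio read of aggregate (540/590 nm) versus monomer (490/535 nm) fluorescence.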

Sequence of Glucocorticoid receptor (Homo sapiens) (P04150 whole entry, looked up): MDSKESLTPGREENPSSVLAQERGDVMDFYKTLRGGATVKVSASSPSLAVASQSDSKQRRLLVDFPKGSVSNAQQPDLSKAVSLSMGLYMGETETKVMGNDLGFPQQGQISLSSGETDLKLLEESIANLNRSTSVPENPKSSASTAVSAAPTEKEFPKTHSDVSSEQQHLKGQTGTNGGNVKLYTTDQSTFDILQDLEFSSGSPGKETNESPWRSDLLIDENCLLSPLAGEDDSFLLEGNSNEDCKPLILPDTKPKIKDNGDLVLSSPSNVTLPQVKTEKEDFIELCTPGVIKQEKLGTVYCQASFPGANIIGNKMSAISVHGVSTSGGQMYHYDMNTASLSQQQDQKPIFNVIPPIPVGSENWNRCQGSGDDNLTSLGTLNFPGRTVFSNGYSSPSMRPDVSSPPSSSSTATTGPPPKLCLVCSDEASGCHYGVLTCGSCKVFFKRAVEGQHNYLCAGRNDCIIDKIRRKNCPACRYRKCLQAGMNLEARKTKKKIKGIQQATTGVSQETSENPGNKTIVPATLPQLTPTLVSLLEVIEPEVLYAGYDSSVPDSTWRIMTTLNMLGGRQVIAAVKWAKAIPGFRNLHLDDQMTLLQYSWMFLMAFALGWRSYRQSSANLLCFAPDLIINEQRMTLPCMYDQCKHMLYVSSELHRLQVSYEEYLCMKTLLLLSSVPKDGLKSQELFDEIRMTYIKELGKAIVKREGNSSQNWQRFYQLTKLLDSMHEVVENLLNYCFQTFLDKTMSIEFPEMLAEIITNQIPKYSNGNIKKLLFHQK

For `CC(C=O)Cc1ccc2c(c1)OCO2` (configuration not stated), the Potency entry in [1], in [2] and in [3] was “inactive” in each case. Besides, the compound was called inactive in [4], in test [5], in [6], in test [7], in test [8] and in test [9]. The compound was called inactive in test [10], in [11], in test [12], in [13], in [14] and in [15]. Further, the outcome in test [16] was inactive.
Consider `O=[N+]([O-])c1cc(Cl)c(Cl)c(Cl)c1`, for which the Potency result in [1], in test [2] and in [17] was “inactive” in each case. Further, the outcome in test [4], in [5], in test [7], in test [8], in test [9] and in test [11] was inactive. Besides, the call in test [12], in test [13], in test [14] and in test [15] was inactive.
On to `Nc1n[nH]c(N)n1`, for which the Potency result in [1], in test [2] and in test [3] was “inactive” throughout. The compound was classed as inactive in test [4], in test [5], in [6], in [7], in [8] and in test [9]. For the same compound, the result in test [10], in test [11], in test [12], in [13], in test [15] and in test [16] was inactive.
On to `CC(=O)C(Cl)Cl`, for which the Potency entry in [1], in test [2], in test [3] and in test [18] was “inactive” in each case. The compound was classed as inactive in test [4], in test [5], in test [6], in [7], in [9] and in test [10]. Moreover, the outcome in test [11], in [12], in test [13], in [14], in test [15] and in test [16] was inactive.
For the compound `Fc1ccc(C2(Cn3cncn3)OC2c2ccccc2Cl)cc1` (configuration not stated), the Potency entry in [1], in test [2] and in test [3] was “inactive” throughout. The result in [4], in [5], in test [6], in [7], in [8] and in [9] was inactive. The result in test [11], in [12], in test [13], in test [14], in [15] and in test [16] was inactive.
As for `CCCCOP(=O)(O)OCCCC`, the Potency entry in [1], in test [3], in test [17] and in test [19] was “inactive” each time. Further, the outcome in test [4], in test [5], in [6], in test [7], in [8] and in test [9] was inactive. Also, the compound was called inactive in test [10], in test [11], in test [12], in test [14], in [15] and in [16].
In the case of `CCCCOC(=O)c1ccccc1N`, the Potency result in test [1], in test [2] and in test [17] was “inactive” each time. In addition, the outcome in test [4], in test [5], in [6], in [7], in [8] and in test [9] was inactive. For the same compound, the result in [10], in test [11], in test [12], in [14], in test [15] and in test [16] was inactive.
`Cc1ncc2n1-c1ccc(Cl)cc1C(c1ccccc1F)=NC2`: the Potency was 26.6 µM (active) in test [1] and 16.9 µM (active) in test [18]. The Potency result in [2] and in test [3] was “inactive” in each case. Moreover, the call in test [4], in [5], in test [6], in test [7], in [8] and in test [9] was inactive. Also, the call in [10], in test [11], in [12], in test [13], in test [14] and in test [15] was inactive. Moreover, in [16], the result was inactive.
`Cc1ccccc1CO[C@@H]1C[C@@]2(C(C)C)CC[C@]1(C)O2`: the Potency entry in test [1], in [2] and in [3] was “inactive” throughout. For the same compound, the compound was classed as inactive in test [4], in [5], in test [6], in [7], in test [8] and in test [9]. The compound was called inactive in test [10], in [11], in test [12], in test [14] and in test [15].
